Screening data from PubChem BioAssay.
In the library only some 21% were active in any assay of this set; here they are far more common.
Shiga inhibitor – inhibitors of Shiga toxin in Vero cells; Vero cells, Shiga toxin protein synthesis inhibition reporter; inhibition, % at 38.7 µM; 290,000 compounds, 9.2% hits; in the data active = inhibition mostly above about 28%, no sharp cut-off; inactive = mostly below about 43%; also: 0% is about no effect
Cycloheximide cs – affects cycloheximide protein synthesis inhibition readout, counter-screen. AID 2314. cell reporter, cycloheximide protein synthesis inhibition counterscreen. max response, %. 300,000 compounds, 12% hits; in the data active = max response mostly above about 13%, no sharp cut-off; inactive = mostly below about 14%; also: read at 38.3 µM for the half of the compounds with a filed dose; 0% is about no effect
Pf growth 96h – inhibits malaria parasite growth, 96 h; P. falciparum luciferase reporter growth, 96 h; Potency, µM (highest dose often 28.7 µM), for the others: top-dose activity change, negative = inhibition, usual class: inhibitors; 320,000 compounds, 6.9% hits; also: potency is read from the fitted curve at half-maximal effect; % is scaled to controls: 0 for no effect and ±100 for the full control effect
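Two parasite generations (96 h, 37 C, 5% CO2) of compound exposure in infected erythrocytes (0.05% parasitemia, 2% hematocrit). Luciferase-reporter P. falciparum; decreased luminescence indicates inhibited growth, aimed at apicoplast-acting delayed death.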
Pf growth 48h – P. falciparum growth inhibition at 48 hours (one generation); P. falciparum luciferase growth in erythrocytes, 48 h; Potency, µM (doses to about 28.7 µM), without a hit: at the top dose activity change, negative = inhibition, most hits filed as inhibitors; 310,000 compounds, 5.9% hits; AID 504832; also: potency is read from the fitted curve at half-maximal effect; % is scaled to controls: 0 for no effect and ±100 for the full control effect
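In quantitative HTS format, infected erythrocytes bearing luciferase-reporter parasites were treated for a single generation at 37 C. Luminescence after adding detection reagent served as the growth measure.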
HCV inhibitor – HCV inhibition | Huh7.5.1 HCVcc-Cre infection, luciferase reporter, 44 h | Potency, µM (series often up to 41.8 µM), for inactives: at the highest dose activity change, negative = inhibition, most hits filed as inhibitors | 340,000 compounds, 3.4% hits | AID 651820; also: potency is read from the fitted curve at half-maximal effect; % is scaled to controls: 0 for no effect and ±100 for the full control effect
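Compounds are dispensed onto cells plated 4 h earlier at 1,000 per well, with HCVcc-Cre virus (about 0.5 moi) added next. Following 44 h of culture, luminescent signal is measured for 15 sec after 15 min with substrate at room temperature.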
HCMV antiviral – inhibitors of human cytomegalovirus; HFF cells, HCMV-luciferase reporter, 72 h; hits give low values; activity change, negative = inhibition, % at 57.5 µM; 410,000 compounds, 4.5% hits; AID 1259415; in the data active = activity change below about -60%; inconclusive = no clear call, values can overlap the other calls; inactive = above about -39%; also: % is scaled to controls: 0 for no effect and ±100 for the full control effect
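Two-dose cell screen: HFF monolayers treated with compounds and infected with luciferase-expressing HCMV at 1 PFU/cell, 72 h at 37C, then lysed for luciferase measurement.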
Numbers without * were called inactive; i = inactive; ? = inconclusive; nt = not tested or not shown; ! = not active in a repeat; [ ] = remark or other dose. Unless noted, calls follow the shape of the dose curve; as a rule, active = well fitted inhibition curve with a large enough effect; inconclusive = small, poorly fitted or top-dose-only effect, or another doubt; inactive = no such curve, though single readings can be large or run the other way.

SMILES	Shiga inhibitor	Cycloheximide cs	Pf growth 96h	Pf growth 48h	HCV inhibitor	HCMV antiviral
CC(C)CNc1nc(N)c([N+](=O)[O-])c(N2CCCCCC2)n1	1	-4	10µM*	?	?	-99*
CCCC(C)c1nc(C(N)=O)c2[nH]c(=O)n(-c3ccc(OC)c(OC)c3)c2n1 (stereo unspecified)	-4	-2	-18%	-1%	14%	-32
O=C(NCc1ccc(F)cc1)c1ccc(NC(=O)C2CCCO2)cc1 (stereo unspecified)	-12	-5	-2%	-1%	18%	-11
Cc1ccc2c(c1)N(C)/C(=C/c1cccc[n+]1CCO)S2	5	-3	16%	1.9µM*	?	-97*
O=C(Nc1cccnc1)c1cccc(S(=O)(=O)N2CCCCC2)c1	-12	-2	-17%	-22%	-13%	-7
O=C(NCCN1CCN(c2ccccc2)CC1)c1cccn2c(=O)c3ccccc3nc12	-13	-3	36%	3%	?	-34
CCCCCOc1ccc(CSCCNC(=S)Nc2ccccc2)cc1	62	24*	10µM*	?	?	-25
COc1cc(/C=N/OCC(=O)NC2CCCCC2C)ccc1OCc1ccc(Cl)cc1 (stereo unspecified)	150*	56*	43%	110%	?	?
C#CCOCCOCCOCCNc1nc(N2CCOCC2)nc(N2CCN(C(=O)[C@H](Cc3ccc(O)cc3)n3cc([C@@H](N)C(C)CC)nn3)CC2)n1 (stereo partly specified)	-4	1	9.3µM*	?	2%	1
CCN(C(=O)COC(=O)c1cccnc1Nc1cccc(C(F)(F)F)c1)C1CCS(=O)(=O)C1 (stereo unspecified)	51*	42*	47%	64%	2%	64
COc1ccc(N2C(=O)CC(c3ccc([N+](=O)[O-])cc3)C2=O)cc1 (stereo unspecified)	-3	1	21%	13%	19%	nt
CCOC(=O)C1(Cc2ccccc2Cl)CCN(C(=O)CN2CCOC2=O)CC1	75*	43*	39%	0%	10%	1
Cc1cc(C(=O)N/N=C/C=C/c2ccccc2[N+](=O)[O-])c(C)o1	24	4	-15%	6%	-12%	22
Clc1ccccc1-c1nc2nc3ccccc3nc2n1-c1ccc2c(c1)OCO2	-14	-2	10µM*	?	?	7
CCn1c(SCC(=O)Nc2ccccc2F)nnc1-c1ccoc1C	0	-4	?	7%	-4%	0
CNC(=O)/C(C#N)=C/c1ccc(OCCOc2ccccc2)cc1	15	11*	60%	14%	-4%	89
Cc1ccccc1C(=O)N1CCC(c2nc3ccccc3s2)CC1	nt	nt	nt	nt	nt	-16
CCCOc1cc(C)c(S(=O)(=O)NCc2cccs2)cc1C	nt	nt	nt	nt	-26%	?
COc1ccc(C(=O)O)cc1S(=O)(=O)Nc1cc(Cl)ccc1N1CCOCC1	nt	nt	?	?	-22%	75
CCOc1ccc2c(c1)S/C(=C\c1cccs1)C(=O)N2	69*	31*	75%	47%	-13%	?
Cc1ccc(CCC(=O)Nc2ccc(Br)cc2)o1	15	18*	?	34%	2%	-15
O=C(COC(=O)C1CC2C=CC1C2)NCCc1ccccc1 (stereo unspecified)	25	20*	-9%	22%	6%	-32
CN(C)/C=C/C(=O)c1ccc(OCCN(C)c2ccccn2)cc1	-3	-3	-18%	12%[0.00184 µM]	-29%	38
COc1ccccc1N(O)C1CC(=O)N(c2ccc(Br)cc2)C1=O (stereo unspecified)	42*	27*	16%	4%	-3%	-23
Cc1cc(N2CCN(C)CC2)nc2ccc(NC(=S)N3CCCCCC3)cc12	51	15	9%	?	?	-30
SMILES	Shiga inhibitor	Cycloheximide cs	Pf growth 96h	Pf growth 48h	HCV inhibitor	HCMV antiviral
COc1cc(OC)cc(C(=O)N/N=C\c2ccoc2)c1	12	9	16%	-2%	-21%	36
Cc1cccc(C)c1OCC(=O)N1CCC(c2nc3ccccc3o2)CC1	nt	nt	nt	nt	nt	-20
C=C1CCC2[C@](C)(CO)[C@H](O)CC[C@@]2(C)[C@@H]1C/C=C1\C(=O)OC[C@H]1O (stereo partly specified)	nt	nt	?	?	?	-107*
CC(=O)c1cccc(NC(=O)c2cnn3ccccc23)c1	59*	89*	?	nt	-23%	187
Cc1cc(CSc2ccccc2)ccc1NC(=O)c1ccc(Cl)c([N+](=O)[O-])c1	5	16	?	-18%	7.9µM*	?
O=C1OCCN1/N=C/c1ccc([N+](=O)[O-])o1	14	-2	3.8µM*	13µM*!	?	-39
Cc1ccc(N(C)C(=O)CCS(=O)(=O)c2cc3c(cc2Cl)NC(=O)CO3)cc1	1	-3	-39%	?	-18%	4
O=C(Nc1ccc(Cl)cn1)c1ccc2c(Cl)c3c(nc2c1)CCC3	64*	35*	261%	114%	-17%	11
Cc1ccc(C(=O)Nc2nc(-c3ccc([N+](=O)[O-])cc3)cs2)o1	-7	9	?	9%	6%	?
c1coc(C2=NCCc3ccccc32)c1	7	4	0%	1%	6%	-19
CCC(C)n1c(SCc2ccc(F)cc2Cl)nc2ccsc2c1=O (stereo unspecified)	nt	nt	nt	nt	nt	-19
O=C1CC(c2cccc(O)c2)c2cc3c(cc2N1)OCO3 (stereo unspecified)	nt	nt	nt	nt	nt	9
Cc1ccc(C)c(N2CCN(C(=O)c3cc4cc5ccc(C)cc5nc4s3)CC2)c1	nt	nt	nt	nt	nt	2
Cc1ccc2nc(C)/c(=N\O)c(C)nc2c1	86*	23*	86%	40%	6%	-24
CN(C)/C=C(\C#N)C(=O)N/N=C(\CC(=O)C(F)(F)F)c1ccco1	-18	-2	-2%	24%	33%	31
CN1CCN(CC(=O)N2c3ccccc3Sc3ccccc32)CC1	-5	-4	?	-17%	0%	19
Cc1coc2cc3oc(=O)c(CCC(=O)N4C[C@H]5C[C@@H](C4)c4cccc(=O)n4C5)c(C)c3cc12	-2	5	?	?	-12%	-5
CCCCOc1ccc(-c2cc(C(F)(F)F)c(C#N)c(SCC(=O)O)n2)cc1	-12	5	33%	3%	3%	-21
O=C(CCCN1C(=O)/C(=C/c2ccccc2Cl)SC1=S)NNC(=O)c1ccccc1Cl	-15	-7	?	0%	12%	-88*
CCOC(=O)[C@H]1[C@H]2COc3ccc(Cl)cc3[C@@H]2N2C(=O)CN(Cc3ccc(OC)cc3)C(=O)[C@@]12C	nt	nt	6.6µM*	7.4µM*	-13%	14
OC(CN1CCN(Cc2ccccc2)CC1)Cn1c2ccccc2c2ccccc21 (stereo unspecified)	-11	-3	11%	2.6µM*	11µM*	-28
